The values that follow come from PubChem BioAssay AID1276 (Columbia University Molecular Screening Center, 2008).

Hit rate of the full screen: of about 190,000 compounds, about 2,000 (1.1%) were called active.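 Rule for the calls: active = activation above a set limit, based on mean plus 3 SD of controls (cut at about 140% in these data); inconclusive = one replicate above the limit, the other below; inactive = the rest.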 Only a selection was taken, and actives are over-represented in it overall.

The assay is described as follows: APP 5'UTR reporter signal increase – luciferase, SH-SY5Y cells, primary screen (AID 1276). The note with it: SH-SY5Y APP 5'UTR luciferase reporter, luminescence; at 2 µM; stronger effect = higher value; zero percent = DMSO vehicle wells.
As to `Cc1cccc(C(=O)c2cccc(C)c2)c1`, the activation was 7.97% (inactive).

As to `COc1cc(SC)ccc1C(=O)NCCOc1ccccc1Cl`, the activation is 143% (active).

For `CCOc1ccc2nc(C(=O)N3CCCC(C)C3)sc2c1` (stereo not drawn), the activation is 158% (active).

For the compound `O=C(c1cc(-c2cccs2)on1)N1CCCCC1`, the activation is 138% (active).

For the compound `CCc1ccc(-c2nnn(Cc3nc4ccccc4s3)n2)cc1`, the activation is 0.38% (inactive).

Take `CCN(CC)CCn1c(/N=C/c2cc(Br)ccc2O)nc2ccccc21`: the activation is -4.24% (inactive).

On to `c1ccc(-c2noc(-c3cccs3)n2)nc1`, for which the activation was 209% (active).

With `CCCNS(=O)(=O)c1ccc(CCC(=O)N2CCCC2)cc1`, the activation is 4.45% (inactive).

Regarding `CC(C)C(=O)OCC(=O)Nc1ccc2c(c1)CCC2`, the activation was 5.67% (inactive).

As to `CCN1CCC(=NNC(=O)c2ccc(C)c([N+](=O)[O-])c2)CC1`, the activation was -0.15% (inactive).

Regarding `Cc1cc(C)nc(N2CCC(C(=O)Nc3ccc4c(c3)OCCO4)CC2)n1`, the activation is 2.98% (inactive).

On to `Cc1nc2cc(NC(=O)NCc3ccccc3)ccc2o1`, for which the activation is 23.1% (inactive).

As to `COc1ccccc1/C=N\Nc1cc(C)nc(-n2nc(C)cc2C)n1`, the activation is -3.23% (inactive).

For `CCNc1nc(-c2cc3ccccc3o2)cs1`, the activation was 188% (active).

On to `COc1ccc(-c2noc(-c3ccc(C)cc3)n2)cc1`, for which the activation was 38.2% (inactive).

Regarding `O=C(NC1CC1)C1CCCN(C(=O)NC2CCCCC2)C1` (stereo not drawn), the activation was 18.2% (inactive).

Regarding `CCN(CC)c1ccc2c(Nc3ccccc3)c(C=O)c(=O)oc2c1`, the activation was -11.3% (inactive).

Consider `CC(Nc1ccccc1)c1cccnc1` (stereo not drawn), for which the activation was -12.4% (inactive).

Consider `Fc1ccc2nc(Nc3nc4c(s3)CCCC4)sc2c1`, for which the activation is 143% (active).

For the compound `O=C(NCCOc1ccccc1Cl)C(=O)Nc1ccccc1`, the activation was 0.2% (inactive).

Regarding `O=C(Nc1cccc(-c2nc3ncccc3o2)c1)c1ccco1`, the activation was -10.6% (inactive).

Regarding `Cc1ccc(Nc2nc(-c3ccc(O)cc3O)cs2)nc1`, the activation was 151% (active).

Regarding `COc1ccc(-n2ncc3c(N4CCc5ccccc54)ncnc32)cc1`, the activation is 204% (active).

`Cc1ccc(C(=O)N2CCN(S(=O)(=O)N3CCOCC3)CC2)cc1`: the activation was 0.65% (inactive).

For `CCOc1ccc2nc(SC(CC)C(=O)Nc3cc(C)on3)sc2c1` (stereo not drawn), the activation was 1.9% (inactive).

In the case of `Cc1cccc(C(=O)N2CCCN(C(=O)c3cccc(C)c3)CC2)c1`, the activation was 2.21% (inactive).

Consider `NS(=O)(=O)c1ccc(NC(=O)COC(=O)C2(c3ccc(F)cc3)CCCC2)cc1`, for which the activation was 5.99% (inactive).

On to `Cc1nc2ccccc2cc1C(=O)N/N=C/c1ccc([N+](=O)[O-])cc1`, for which the activation is -13.5% (inactive).

`COc1ccc(-c2nnc3ccc(SCc4ccccc4)nn23)cc1`: the activation was -7.22% (inactive).

Turning to `NC(=O)Cc1ccc2sc(-c3ccccc3)nc2c1`, the activation is 140% (active).

With `COCCNC(=S)Nc1cc(S(=O)(=O)N2CCOCC2)ccc1N1CCCCC1`, the activation was 21.7% (inactive).

In the case of `COc1cc(SC)ccc1C(=O)Nc1nc(C)cs1`, the activation was 57.9% (inactive).

For `CCc1ccc(-c2cc(C(=O)NN3CCN(C)CC3)c3ccccc3n2)cc1`, the activation was 47.9% (inactive).

For `c1cnc(Nc2nc(-c3ccc4ccccc4c3)cs2)nc1`, the activation is 29.6% (inactive).

In the case of `C=CCn1c(CCNC(=O)c2cccs2)n[nH]c1=S`, the activation was -1.77% (inactive).

For `COc1ccccc1CNC(=O)c1ccc(SC)cc1OC`, the activation is -5.82% (inactive).

For the compound `Cc1ccccc1Nc1nc(N)nc(CSc2nnc3ccccn23)n1`, the activation is 59.9% (inactive).

For `Cc1cc(=O)oc(C)c1C(=O)N1CCCCC1`, the activation was -5.29% (inactive).

For `CC[n+]1c(C)n(-c2ccccc2)c2ccc(NC(C)=O)cc21`, the activation is 19.1% (inactive).

With `C=CCNC(=S)N1CCN(CCN=Cc2c(C)[nH]n(-c3ccc([N+](=O)[O-])cc3)c2=O)CC1`, the activation is 1.34% (inactive).

On to `N#Cc1c(-c2ccc(Cl)cc2)c2c([nH]c1=S)CCCC2`, for which the activation is 15.9% (inactive).

For the compound `CCc1ccc2oc(-c3ccc(N)cc3)nc2c1`, the activation is 141% (active).

Regarding `O=C(Nc1ccn(Cc2ccccc2)n1)c1n[nH]c([N+](=O)[O-])c1Cl`, the activation was 129% (inactive).

Turning to `CN1CCNC(=O)C1CC(=O)NCCC1=CCCCC1` (stereo not drawn), the activation is 9.01% (inactive).

For `O=C(Nc1ccc2nc3n(c(=O)c2c1)CCCCC3)c1ccccc1Cl`, the activation is 22% (inactive).

`COC(=O)c1sc(NC(=O)c2csc3c2CCCC3)nc1C`: the activation is 95.3% (inactive).

Consider `Cc1ccc(C(=O)OC(C)CN2CCOCC2)cc1` (stereo not drawn), for which the activation is -15.7% (inactive).

Turning to `Cc1cccc(NC(=O)Nc2ccc3c(c2)OCO3)n1`, the activation is 137% (active).

`C/C(=C\C(=O)c1ccc(Br)cc1)N1CCCCC1`: the activation is -20.4% (inactive).

`NS(=O)(=O)c1ccc(Nc2nc(-c3ccccc3)cs2)cc1`: the activation was 52.2% (inactive).

As for `CCC(=O)N(Cc1cc2ccccc2[nH]c1=O)c1ccc(OC)cc1`, the activation is -4.49% (inactive).

For `CC(C)N1CCC(NC(=O)Nc2ccccc2)CC1`, the activation was 15.8% (inactive).

Take `CCOc1ccc2cc(C#N)c(SCC(=O)OC)nc2c1`: the activation is 159% (active).

Regarding `CCCOc1ccc(C(=O)NCCc2ccccc2)cc1`, the activation is 156% (active).

As to `Cc1cc(C)nc(Nc2cc([N+](=O)[O-])ccc2C)n1`, the activation was -6.89% (inactive).

Turning to `CSc1ncccc1C(=O)Nc1nc2ccc(F)cc2s1`, the activation is 52.4% (inactive).

For `Cc1ccc(C(=O)NNC(=O)c2cccs2)cc1`, the activation was 38.8% (inactive).

As to `CC(=O)n1cc([C@H]2C=C(C(=O)N3CCOCC3)O[C@@H](OCc3ccc(CO)cc3)C2)c2ccccc21`, the activation is 3.91% (inactive).

With `COc1ccc(C2CC(c3ccccc3)=NN2C(=O)COC(=O)COc2ccccc2)cc1` (stereo not drawn), the activation is 0.61% (inactive).

Turning to `COc1cccc(-n2c(=S)[nH]c3c(oc4ccccc43)c2=O)c1`, the activation was 23% (inactive).

As to `CCCCCC(=O)Nc1ccc2oc(-c3ccncc3)nc2c1`, the activation was 7.49% (inactive).

On to `CCCCCOc1ccc(/C=C/C(=O)NCCc2nc3ccccc3[nH]2)cc1OC`, for which the activation is -0.79% (inactive).

Regarding `COc1cc([N+](=O)[O-])ccc1NC(=O)CN1CCCC1`, the activation was -0.5% (inactive).

Turning to `Cc1cc(Oc2ccc(Cl)cc2)nc(SCC(=O)c2ccccc2)n1`, the activation is 11.5% (inactive).

Turning to `COC(=O)CN1C(=O)N/C(=C/c2ccc(OC)c(C)c2OC)C1=O`, the activation was -21.7% (inactive).

Regarding `O=c1cc(CSc2ccc(Cl)cc2)nc(N2CCOCC2)[nH]1`, the activation is 6.36% (inactive).

Consider `COc1ccc2nc(Nc3nc4ccc(NC(C)=O)cc4s3)sc2c1`, for which the activation was 20.2% (inactive).

On to `COCCNC(=O)c1ccc(N2CCC3(CC2)OCCO3)c([N+](=O)[O-])c1`, for which the activation was 5.47% (inactive).

As for `O=C(NNC(=O)c1ccc(Cl)cc1Cl)c1cccs1`, the activation is 59.2% (inactive).

As to `COc1ccc(C2=Nc3cc(C)ccc3OC2)cc1`, the activation was 151% (active).

Take `COc1ccc(-c2nc(-c3ccccc3)no2)c(OC)c1`: the activation is 139% (active).

With `C/C(=N/NC(=S)Nc1ccccc1)c1ccc2c(c1)OCO2`, the activation was 11.9% (inactive).

On to `O=C(O)CCS(=O)(=O)c1ccc(-c2ccccc2)cc1`, for which the activation is -3.35% (inactive).

As to `Cc1ccc(NC(=O)COC(=O)CCc2nc3ccccc3n2-c2ccccc2)c(C)c1`, the activation is 11.8% (inactive).

Consider `O=C(CN1CCN(c2ccccn2)CC1)N1CCc2ccccc21`, for which the activation was 30.9% (inactive).

For `COc1ccccc1OCc1nc2ccccc2s1`, the activation was 142% (active).

As to `O=c1cc(N2CCCCC2)c(-c2ccccc2)nn1Cc1cccc(F)c1`, the activation is -6.8% (inactive).

With `COc1ccc(Sc2nc(-c3ccccc3)ncc2OC)cc1`, the activation was -14% (inactive).

Regarding `CC(C)CNC(=S)NC(=O)c1ccc(Cl)cc1`, the activation was 37.3% (inactive).

On to `CCOC(=O)CSC1=N/C(=C/c2ccc(-n3cncn3)cc2)C(=O)N1C(C)=O`, for which the activation was -12% (inactive).

On to `Cc1cc(O)c(NC(=O)c2ccc(C)c([N+](=O)[O-])c2)cc1C`, for which the activation was 142% (active).

For the compound `Cc1cc(C)c2nc(SCC(=O)N(C)C3CCS(=O)(=O)C3)cc(C)c2c1` (stereo not drawn), the activation was 11.6% (inactive).

Take `Cc1cc(Cl)ccc1OCc1nc(-c2ccncc2)no1`: the activation is 95.7% (inactive).

For the compound `CCOC(=O)c1c(/N=C/C2C(=O)CC(C)(C)CC2=O)sc(C)c1C`, the activation was 2.63% (inactive).

With `CCc1ccc(NC(=O)N2CCN(c3ccccc3)CC2)cc1`, the activation was 1.57% (inactive).

With `Cc1cccc(-n2c(C)cc(/C=N/NC(N)=S)c2C)c1`, the activation is -0.81% (inactive).

In the case of `O=C(Nc1ccccc1)c1ccc2c(c1)OCO2`, the activation is -58.8% (inactive).

For `CCOc1ccc2nc(Nc3nc4ccc(NC(C)=O)cc4s3)sc2c1`, the activation is -5.77% (inactive).

As to `O=C(Nc1nc2ccc([N+](=O)[O-])cc2s1)c1ccc(S(=O)(=O)N2CCCc3ccccc32)cc1`, the activation was 2.11% (inactive).

In the case of `COc1ccc(-c2nnc(SCC(=O)c3cccs3)o2)c(OC)c1`, the activation is 142% (active).

As to `CC(=O)Nc1ccc(S(=O)(=O)N2CCN(c3ccc([N+](=O)[O-])c(NCCN4CCOCC4)c3)CC2)cc1`, the activation is -6.4% (inactive).

In the case of `CC1CN/C(=C\C(=O)c2ccc(Br)cc2)C(=O)N1` (stereo not drawn), the activation is 138% (active).

As to `COc1ccc(NC(=O)CSc2nc(C)cs2)cc1`, the activation is 6.05% (inactive).

Regarding `O=C(NCc1nnc(SCC(=O)N2CCC(Cc3ccccc3)CC2)o1)c1ccco1`, the activation was -6.49% (inactive).

On to `CCOc1cccc(/C=C/c2ccc3ccccc3n2)c1OC(C)=O`, for which the activation is 216% (active).

On to `Cc1ccc(-n2cc3ccc([N+](=O)[O-])cc3n2)cc1`, for which the activation was 179% (active).

Turning to `C/C(CC(=O)Nc1ccc(Cl)cc1)=N\NC(=O)C(=O)NCCO`, the activation was 6.46% (inactive).

For the compound `NC(=NC(=O)c1ccccc1)N1CCOCC1`, the activation is 9.73% (inactive).

For `CCOC(=O)c1sc(NC(=O)c2ccncc2)nc1C`, the activation was 7.58% (inactive).

As for `CC(=O)Nc1ccc(-c2csc(NC(=O)Nc3ccccc3)n2)cc1`, the activation was -14.7% (inactive).

As for `COc1cc(NC(=O)c2cccs2)ccc1NC(=O)c1ccccc1Cl`, the activation is 37.2% (inactive).

As to `CC(OC(=O)c1ccccc1OCc1ccc(Cl)cc1)C(N)=O` (stereo not drawn), the activation was 40.4% (inactive).

For the compound `O=C(CN1CCN(c2ncccn2)CC1)Nc1ccccc1C(F)(F)F`, the activation was -6.86% (inactive).
